Pf growth 48h: inhibits P. falciparum growth in the first generation, 48 h. AID 504832. P. falciparum luciferase growth in erythrocytes, 48 h. Potency, µM (titrated, usually from 28.7 µM), actives largely listed as inhibitors. actives 5.9% (n = 310,000); active = well fitted inhibition curve with a large enough effect; inconclusive = small, poorly fitted or top-dose-only effect, or another doubt; inactive = no such curve, though single readings can be large or run the other way
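First compound was added to culture medium, then infected red cells at 0.1% parasitemia and 2% hematocrit (final). After incubation at 37 C under 5% CO2, luciferase detection reagent was dispensed and light output recorded.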
Pf growth 96h: P. falciparum growth inhibition at 96 hour, primary screen for plastid delayed-death inhibitors | actives 6.9% (n = 320,000) | Potency, µM (titrated, usually from 28.7 µM), usual class: inhibitors | P. falciparum luciferase reporter growth, 96 h; active = well fitted inhibition curve with a large enough effect; inconclusive = small, poorly fitted or top-dose-only effect, or another doubt; inactive = no such curve, though single readings can be large or run the other way
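Compounds incubated with erythrocytes infected by luciferase-expressing P. falciparum (2% hematocrit, 0.05% parasitemia final) for 96 hours, 37 C in 5% CO2. Growth inhibition scored as decreased luciferase luminescence.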
NS1 inh: inhibitors of influenza NS1 protein function | Potency, µM (series often up to 46.1 µM) | actives 0.4% (n = 270,000); also: actives are rising curves; nearly all actives have a fitted effect of over 50% in size
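Recovery from NS1-induced slow growth read by OD600 in budding yeast switched to galactose assay medium (pH 6.0, -URA) at 1:100 dilution. Compound 23 nl per well; the matching strain lacking NS1 serves as control.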
SARS PLpro yeast: SARS-CoV PLP inhibition in yeast. S. cerevisiae expressing SARS-CoV PLpro, growth rescue. Potency, µM (top dose mostly 32.9 µM), hits mostly activators. actives 0.19% (n = 330,000). AID 485353; also: nearly all actives have a fitted effect of over 55% in size
Hits are given with their value; 0 = inactive; ? = inconclusive; - = no result shown; [ ] = another dose, or the depositor's remark. An excerpt weighted towards active compounds, which were near 10% of everything screened. Unless noted, calls follow the shape of the full dose curve.

SMILES | Pf growth 48h | Pf growth 96h | NS1 inh | SARS PLpro yeast
O=C(CN(c1ccc(F)cc1)S(=O)(=O)c1ccc2c(c1)OCCO2)N1CCOCC1 | 0 | 1.04µM | 0 | 0
Cc1cccc(OCc2nnc(SCC(=O)c3cccs3)n2C)c1C | 0 | 8.3µM | 0 | 0
CCCCCCSc1ccc(-c2nc3ccccn3c2NCCCC)cc1 | ? | ? | - | 0
CC1CCCCN1C(=O)CCS(=O)(=O)c1cccc2nonc12 (configuration not stated) | 0 | ? | - | 0
O=C(O)c1ccc(N=Nc2c(O)[nH]c3cc(Cl)ccc23)cc1 | ? | 4.7µM | 0 | 0
Cc1occc1C(=O)N1CCN(C(c2ccccc2)c2ccccc2)CC1 | 1.3µM | 0 | 0 | 0
CC1C(=O)C(C)C(c2cccc(Br)c2)NC1c1cccc(Br)c1 (configuration not stated) | 0[0.00184 µM] | ? | 0 | 0
Cc1nn2c(NCc3cccnc3)c3c(nc2c1-c1ccccc1)CCC3 | ? | 1.5µM | 0 | 0
Cc1ccc(NC(=O)c2c3c(nc4ccccc24)CCC3)cc1 | ? | 0 | - | 0
Cc1cc(S(=O)(=O)NCCCN2CCOCC2)c(C)cc1Cl | 0 | 0 | 0 | 0
CSc1ccccc1NC(=O)Cn1c(-c2cscn2)nc2ccccc21 | 0 | 0 | 0 | 0
CC(=O)Nc1ccc(CN2CCC(CO)(CCOc3ccccc3)CC2)cc1 | 0 | ? | 0 | 0
COc1ccc2c(CSc3nnc(-c4cccnc4)n3-c3ccccc3F)cc(=O)oc2c1 | ? | 6.57µM | 0 | 0
Cc1ccc2c(c1)c1c(n2CC(O)CNC(C)(C)C)CCCC1 (configuration not stated) | - | ? | 0 | 0
COc1ccc(-c2noc(N3CCC(C(=O)N(C)c4ccccc4)CC3)n2)cc1 | ? | 0 | 0 | 0
Cc1ccc(C(=O)Nc2cccc3[nH]c(C(F)(F)F)nc23)cc1 | 0 | 0 | 0 | 0
CC12CCC(=O)N1C(C(=O)Nc1cc(Cl)ccc1N1CCCC1)CS2 (configuration not stated) | ? | ? | - | 0
CCCC1(c2ccccc2)NC(=O)N(CC(=O)N2CC(=O)Nc3ccccc32)C1=O (configuration not stated) | 2.9µM | ? | - | 0
O=C(Nc1ccc(NC(=O)c2ccc([N+](=O)[O-])o2)cc1Cl)c1ccco1 | 12µM | 0 | 0 | 0
COc1ccc(OCC(O)CN2CCCCC2)cc1 (configuration not stated) | - | 0 | 0 | 0
COc1cc(CC(=O)OCc2ccccc2F)cc(OC)c1OC | 0 | 0 | 0 | 0
COc1cc2nc(/C=C/c3cc(OC)c(OC)c(OC)c3)sc2cc1SC | 2.6µM | 0 | 0 | 0
COc1ccccc1OC[C@H](O)COC(N)=O | 0 | 0 | - | -
Cc1cc(NC(=O)c2ccco2)ncc1NC(=O)Cc1ccccc1 | 0 | 8.3µM | 0 | 0
Nc1nonc1-n1nnc(C(=O)N/N=C/c2ccoc2)c1CSc1ccc(Cl)cc1 | 0 | 0 | 0 | 0
SMILES | Pf growth 48h | Pf growth 96h | NS1 inh | SARS PLpro yeast
COc1cc(OC)c(OC)cc1CNC(=O)c1ccc(S(=O)(=O)N2CCCCC2)cc1 | 9.3µM | 5.2µM | - | 0
N=C1S/C(=C\c2ccccc2F)C(=O)N1c1ccc(F)cc1 | 0 | 0 | 0 | 0
O=C(c1cnn2c(C(F)(F)F)cc(-c3ccccc3)nc12)N1CCCCC1c1cccnc1 (configuration not stated) | ? | ? | 0 | 0
CS(=O)(=O)c1ccc(Cl)c(NC(=O)c2cc(S(=O)(=O)N3CCOCC3)ccc2N2CCCC2)c1 | ? | 13.1µM | - | 0
O=C(CC1C(=O)NCCN1Cc1c(F)cccc1Cl)NCCCOc1cccnc1 (configuration not stated) | 0 | 14.7µM | 0 | 0
Cc1noc(C)c1COc1ccccc1C(=O)NC1CCC(C)CC1 (configuration not stated) | ? | 4.15µM | 0 | 0
C/C(=N\Nc1nccnc1Cl)c1ccc(F)cc1 | 0 | 0 | 0 | 0
CCCCn1c2c(c(=O)n(C)c1=O)C(c1ccc(OC)cc1)N1CCCCCC1=N2 (configuration not stated) | ? | 7.38µM | 0 | 0
COc1ccc(/C=C2\C(=O)NC(=S)N2C(=O)c2ccc(C)cc2)cc1 | 0 | 7.38µM | 0 | 0
Cc1ccc(CN2CCNC(=O)C2CC(=O)N(C)Cc2cnccn2)cc1 (configuration not stated) | 0 | 13.1µM | 0 | 0
COc1cc(OC)cc(C(=O)c2c(C)c(C#N)c3ccccn23)c1 | 8.28µM | ? | 0 | 0
COc1cc2nc(C)sc2cc1SC | - | - | 0 | 0
COc1ccc(CCNC(=O)C2CCN(S(=O)(=O)c3ccc4nc5c(c(C(=O)O)c4c3)CCCC5)CC2)cc1OC | 0 | 9.3µM | 0 | 0
CCCc1cc(=O)[nH]c(SCC(=O)Nc2cccc(S(=O)(=O)N3CCCCC3)c2)n1 | 0 | ? | - | 0
CC(C)(C)C(=O)N1CCN(C(c2ccccc2)c2ccccc2)CC1 | 12µM | 10µM | 0 | 0
CC(=O)c1ccc(N2CCN(C(=O)C(=O)c3cn(CC(=O)N4CCCCCC4)c4ccccc34)CC2)cc1 | ? | ? | ? | 0
CCCCCCSc1cc(-c2nc3cc(C)ccn3c2NC2CCCCC2)ccc1OC | 7.4µM | 8.3µM | - | 0
COc1cc(C(=O)c2nccc3cc(OC)c(OC)cc23)c([N+](=O)[O-])cc1OC | ? | ? | - | 0
Cc1ccc(N2CCN(CCC(=O)O)CC2)cc1 | - | - | 0 | -
CCOc1cc(-c2nc3ccccn3c2NCC2CCCO2)ccc1O (configuration not stated) | 0 | 12µM | 0 | 0
Cc1ccc(CN(C)C(=O)CN2C(=O)NC(c3ccccc3)(c3ccccc3)C2=O)c(C)c1 | 13µM | ? | - | 0
O=C(CCS(=O)(=O)c1cc(Br)cc2c1N(C(=O)C1CC1)CC2)NCc1ccco1 | 8.3µM | 0 | 0 | 0
Cc1ccc(S(=O)(=O)N2CCOCC2)cc1C(=O)Nc1cc(Cl)ccc1N1CCOCC1 | 4.65µM | ? | - | 0
COc1ccc(NC(=O)CN(C)C(=O)c2ccc(OCc3ccccc3)c(OC)c2)cc1 | 0 | ? | - | 0
C=C1SC(=Nc2c(C)cccc2Cl)N(C(=O)c2sc3ccccc3c2Cl)C12CCCCC2 | ? | 1.9µM | 0 | 0
SMILES | Pf growth 48h | Pf growth 96h | NS1 inh | SARS PLpro yeast
Nc1ccc(C(=O)N2CCN(S(=O)(=O)c3ccc(Cl)s3)CC2)cc1[N+](=O)[O-] | 0 | ? | - | 0
COc1ccc(C(=O)NNC(=O)c2ccc(S(=O)(=O)N3CC(C)OC(C)C3)cc2)cc1 (configuration not stated) | 0 | 1.47µM | - | 0
CC(C)c1nc(N2CCN(C(=O)c3ccccc3)CC2)c(C#N)c2c1COC(C)(C)C2 | 10.4µM | 0 | 0 | 0
O=C(CC1C(=O)NCCN1Cc1cccc(C(F)(F)F)c1)NCCc1cnccn1 (configuration not stated) | 0 | 2.08µM | 0 | 0
O=C(NC(=O)N1CCN(C(c2ccccc2)c2ccccc2)CC1)c1ccccc1 | 13µM | ? | 0 | 0
CCn1cc(C(=O)NC2CCCc3c2cnn3-c2cccc(C)c2C)cn1 (configuration not stated) | 0 | ? | 0 | 0
COc1ccc(CCNC(=O)C2CCN(S(=O)(=O)c3cnc[nH]3)CC2)cc1OC | 0 | ? | 0 | 0
CN(C)Cc1ccccc1Sc1ccc(O)cc1O | 0 | 0 | 0 | 0

Compound activity: PubChem BioAssay, National Center for Advancing Translational Sciences (NCATS)
